The whole screen tested about 300,000 compounds, of which about 37,000 (12%) were called active. This is one part of a sample in which actives are shown more often than they occur. Values without a mark were called inactive. No stated cut-off is given here; in the data, active means max response mostly above about 13% (no sharp cut-off); inactive means mostly below about 14%.

The test is described as follows: Cycloheximide Counterscreen for Small Molecule Inhibitors of Shiga Toxin. Further: read at 38.3 µM for the half of the compounds with a filed dose; 0% is about no effect. The settings on record: cell reporter, cycloheximide protein synthesis inhibition counterscreen; stronger effect = higher value. A general note: The purpose of a counterscreen is to sort out artefacts and off-target activity.
Turning to `C=CCN1CN(S(=O)(=O)c2ccc(OC)cc2)c2nc3ccccc3nc21`, the max response is 15.9%.

For the molecule `C=CCNc1nc(Nc2ccc(Cl)cc2)nc(OC)n1`, the max response was 35.6% (active).

With `COC(=O)/C(=C\Nc1ccccc1)NC(=O)c1ccc(Cl)cc1Cl`, the max response is 16.3%.

In the case of `COc1ccc(C(=O)NC(=S)N2CCNC(=O)C2CC(=O)OC(C)C)cc1` (stereo not given), the max response was 0.131%.

Take `Cc1ccc(C(=O)N2CCC(n3nccc3NC(=O)Nc3cccc(F)c3)CC2)cn1`: the max response is -3.88%.

Regarding `c1ccc(-c2noc(-c3cccs3)n2)nc1`, the max response is 17.4% (active).

Turning to `c1csc(-c2nc(-c3ccncc3)no2)c1`, the max response was 29.3% (active).

As for `CC(C)(C)C1CCc2c(sc3nc(SCC(N)=O)nc(N)c23)C1` (stereo not given), the max response was 28.1% (active).

As to `COc1cccc(-n2c(=S)[nH]c3c(oc4ccccc43)c2=O)c1`, the max response was 18.5% (active).

With `CS(=O)(=O)Nc1cccc(C2=NN(S(=O)(=O)c3ccccc3)C(c3cccs3)C2)c1` (stereo not given), the max response is -3.68%.

For the molecule `CCOC(=O)c1sc(NC(=O)CSc2nc3c(c(=O)n2-c2ccccc2)SCC3)c(C(=O)OCC)c1C`, the max response is -2.16%.

As to `CC1=C(C(=O)OC2CCCCC2)C(c2ccccc2F)NC(=O)N1` (stereo not given), the max response is 13.8%.

As for `CN(c1ccccc1)S(=O)(=O)c1cc(C(=O)OCC(=O)N2CCN(C(=O)c3ccco3)CC2)ccc1Cl`, the max response is -1.38%.

For the molecule `CCCC1=Nc2cc(C(=O)NCCN3CCCC3)ccc2Sc2ccccc21`, the max response was -5.31%.

In the case of `Cc1sc2ncnc(Sc3nc4ccccc4s3)c2c1C`, the max response was -3.1%.

With `O=C(OCc1ccc([N+](=O)[O-])cc1)c1ccccn1`, the max response is -3.03%.

`COc1cc(Nc2nc3ccc(Cl)cc3n3cnnc23)cc(OC)c1OC`: the max response was -8.65%.

With `COc1cc(C(=O)NCCOC(=O)c2cccc(N(C)C)c2)cc(OC)c1OC`, the max response was -1.25%.

In the case of `CC(=O)Nc1ccc(/C(C)=N/NC(=O)CN(c2ccccc2Br)S(C)(=O)=O)cc1`, the max response is 8.32%.

As to `CC(Sc1nc2c([nH]c3ccccc32)c(=O)n1C)c1ccccc1` (stereo not given), the max response is -7.36%.

For `COc1ccccc1NC(=O)CN(c1ccccc1OC)S(=O)(=O)c1ccccc1`, the max response is -1.65%.

Consider `Cc1cc(OCc2cc(C(=O)NCc3cc(C(C)C)no3)no2)cc(C)c1Cl`, for which the max response is 72.4% (active).

Take `Cc1nc2ccc(C(=O)O)cc2[nH]1`: the max response is -7.8%.

Take `CC(C)(C)c1ccc(Oc2ccc(N)cc2)cc1`: the max response is -11.7%.

On to `Cc1ccc(Oc2nc(-c3ccccn3)nc3ccccc23)cc1`, for which the max response is 25% (active).

As for `CCc1ccc(NC(=O)Nc2ccncc2)cc1`, the max response is 28.8% (active).

In the case of `CC(NC(=S)Nc1ccc(OC(F)F)cc1)c1ccc(F)cc1` (stereo not given), the max response was 1.93%.

For the molecule `COc1ccccc1-c1nnc(SCC(=O)N2CC(C)CC(C)C2)o1` (stereo not given), the max response was 1.31%.

For `CC(C)n1cnc2c(Nc3cccc(Cl)c3)nc(N(CCO)CCCO)nc21`, the max response is -7.35%.

Consider `COC(=O)c1ccc(NCC(=O)N2CCCCCC2)cc1`, for which the max response was 19.4% (active).

Regarding `O=C(N/C(=C\c1ccc(O)cc1)C(=O)N1CCCCC1)c1ccccc1`, the max response was -0.421%.

Turning to `COC(=O)c1ccccc1NC(=O)CSc1nc2c(c(=O)[nH]1)CCC2`, the max response is -0.834%.

Consider `CC(C)c1cc(C(=O)N/N=C/C(Br)=C/c2ccccc2)n[nH]1`, for which the max response is 14.6% (active).

Turning to `CCn1c(SCC(=O)NC2CC2)nnc1-c1ccccc1OC`, the max response was -2.41%.

In the case of `Cc1cccc(NC(=O)c2cc(S(=O)(=O)N3CCC4(CC3)OCCO4)ccc2F)c1`, the max response is -1.02%.

On to `C=CCn1c(SCCOc2ccc(OC)cc2)nnc1C(NC(=O)c1ccc(OC)cc1)C(C)C` (stereo not given), for which the max response is -2.43%.

Regarding `CCc1ccc(N2CC(C(=O)Nc3ccc(S(=O)(=O)Nc4nccs4)cc3)CC2=O)cc1` (stereo not given), the max response is -3.18%.

`Cc1[nH]c2ccc(C(=O)N3CCN(C)CC3)cc2c1C`: the max response is 28% (active).

As to `Cc1ccc(NC(=O)N2CCC(O)(c3cccnc3)CC2)cc1`, the max response is -0.6%.

For the molecule `CC(=NCC1CCCO1)c1c(O)n(-c2ccccc2)c(=O)[nH]c1=O` (stereo not given), the max response was 4.02%.

As to `CC(C)c1c(C(=O)N/N=C/c2ccccc2C(=O)O)nnn1-c1nonc1N`, the max response is 23.4%.

In the case of `O=C(O)CCC(=O)N(Cc1ccccc1)Cc1ccccc1`, the max response was -1.7%.

As to `COc1cccc(NC(=O)Cn2c3ccc(F)cc3c3nc4n(c(=O)c32)CCS4)c1`, the max response is 4.56%.

As for `O=C(C1CCCO1)N1CCN(C(=S)Nc2cccc(Cl)c2)CC1` (stereo not given), the max response was 2.71%.

With `CCOC(=O)C1CCCN(S(=O)(=O)c2ccc(-n3cnnn3)c(C)c2)C1` (stereo not given), the max response was -3.27%.

`CCOC(=O)CNc1nc(Cl)nc(Nc2ccc(OC)cc2OC)n1`: the max response is -3.67%.

For the molecule `O=C(COC(=O)C1CCCCC1)Nc1ccc([N+](=O)[O-])cc1`, the max response was 24.8% (active).

Regarding `Cc1nc([N+](=O)[O-])nn1C12CC3CC(CC(Br)(C3)C1)C2`, the max response is 15.4%.

Turning to `COCc1cc(=O)[nH]c(SC)n1`, the max response was -3.39%.

Consider `COc1cc(/C=C/C(=O)OCC(=O)Nc2cccc(Oc3ccccc3)c2)ccc1O`, for which the max response was 10.4%.

With `COc1ccc(C(=O)Nc2ccnn2C2CCN(Cc3ccncc3)CC2)cc1`, the max response is 7.85%.

Take `CCn1nccc1C(=O)Nc1ccc(S(=O)(=O)NC23CC4CC(CC(C4)C2)C3)cc1`: the max response is 9.31%.

On to `Cc1ccc(NC(=O)C2CCCN2S(=O)(=O)c2cccc3cccnc23)c(C)c1` (stereo not given), for which the max response was -1.86%.

As to `Cc1ccc(NC(=O)c2sc3nc(N)c(C#N)cc3c2N)cc1`, the max response was 41% (active).

Take `Cc1cc2c(cc1S(=O)(=O)CCC(=O)NCc1ccccc1)OCC(=O)N2`: the max response was -1.02%.

Take `COC(=O)c1cc(CNC(=O)CC(C)c2ccccc2)ccc1OC` (stereo not given): the max response is 0.629%.

Consider `CSc1ccccc1OCc1cc(C(=O)N2C[C@H]3CC[C@H]2C3)no1`, for which the max response was 45.3% (active).

Turning to `N#CC1=C(N)Oc2c(sc3ccccc23)C1c1ccco1` (stereo not given), the max response was 28.9% (active).

As to `CCOC(=O)N1CCN(C(=O)c2ccc3c(c2)N(Cc2ccc(C)cc2)CCS3)CC1`, the max response was -0.464%.

As to `O=C(NC1=NCCS1)[C@H](Cc1ccccc1)N1C(=O)c2ccccc2C1=O`, the max response was -2.74%.

Take `COc1ccccc1CNS(=O)(=O)c1ccc2c(c1)NC(=O)CS2`: the max response was 30.5%.

For `CCOC(=O)c1ccccc1NC(=O)CC1Nc2ccccc2NC1=O` (stereo not given), the max response was -6.08%.

In the case of `O=C(O)c1ccc(/C=N/Nc2nc(N3CCCCC3)nc(N3CCCCC3)n2)cc1`, the max response was -2.21%.

In the case of `C=CCn1c(SCC(=O)NC)nnc1C12CC3CC(CC(C3)C1)C2`, the max response was -1.24%.

On to `CC(C)N1CCC(=NNc2ccc([N+](=O)[O-])cc2S(=O)(=O)N2CCOCC2)CC1`, for which the max response was -2.55%.

For the molecule `C=CCSc1nc(N)cc(=O)[nH]1`, the max response was 13.9%.

Consider `CC(C)CNC(=S)NNC(=O)c1nn(C)cc1Cl`, for which the max response was -2.88%.

For the molecule `CCOC(=O)c1sc2nc(SC)nc(-c3ccccc3)c2c1N`, the max response is -2.15%.

As for `O=C(CN1C(=O)c2cccnc2Oc2ccc(Cl)cc21)Nc1ccc(F)cc1`, the max response is -3.07%.

As to `Cc1ccc(Nc2nnc(SCC(=O)c3cc4ccccc4o3)s2)cc1C`, the max response is 10.2%.

With `Nc1nc(NCC(=O)O)nc(N2CCCCCC2)c1[N+](=O)[O-]`, the max response was -3.03%.

Turning to `Cc1ccc(C)c(N2CCN(S(=O)(=O)c3c(C)[nH]c(C)c3C(=O)N3CCCC3)CC2)c1`, the max response was -1.94%.

On to `CCC(=O)OCc1c(C(F)(F)F)nn(C)c1Oc1cccc(C(F)(F)F)c1`, for which the max response is -1.08%.

Turning to `Cc1ccc2nc(SCC(=O)NC3CCCC3)[nH]c2c1`, the max response is -3.78%.

Take `O=C(OCc1ccc([N+](=O)[O-])cc1)C1CC(=O)N(Cc2ccccc2Cl)C1` (stereo not given): the max response is 5.26%.

Regarding `Cc1cccc(CSc2nnc(C)c(=O)n2N)c1`, the max response was -1.39%.

For `COc1ccc(CNC(=O)C(C)n2nc(C)c3c(C)n(-c4ccccc4)nc3c2=O)c(OC)c1` (stereo not given), the max response was -7.8%.

As to `CCC(C(=O)NCc1cccnc1)n1nc(C)c2sc3ccccc3c2c1=O` (stereo not given), the max response is -10.2%.

On to `Cc1ccccc1OCc1nnc(SCC(=O)N2c3ccccc3Sc3ccc(Cl)cc32)o1`, for which the max response was -2.04%.

For `O=C(Nc1ccccc1)OCc1cc(-c2ccc(Cl)cc2)on1`, the max response was -2.77%.

In the case of `NC(=O)C1CCN(C(=O)c2ccc3c(=O)n(Cc4cccc(Br)c4)c(=S)[nH]c3c2)CC1`, the max response was -3.9%.

With `Cc1cccc2[nH]c(CN(C)C(=O)C3CCC(=O)N(CCc4ccccc4)C3)nc12` (stereo not given), the max response was -2.09%.

Regarding `O=C(Nc1cccc(OC(=O)N2CCCCC2)c1)N1CCOCC1`, the max response is 5.17%.

Take `O=C(CSc1nnnn1-c1ccc(O)cc1)c1ccc(F)cc1`: the max response was 23.5% (active).

Consider `Cc1cc(N(C)C)nc(Cl)n1`, for which the max response was -9.03%.

As to `Cc1cc(C)cc(NC(=S)NCCc2c[nH]c3ccccc23)c1`, the max response is -3.82%.

For the molecule `c1cnc(N2CCN(c3ccc4ccccc4n3)CC2)nc1`, the max response was 53% (active).

In the case of `Cc1cc(OCC(=O)N2CCN(c3ncccn3)CC2)ccc1Cl`, the max response was -2.98%.

For the molecule `COc1ccc(-c2oc3ncnc(NCCCO)c3c2-c2ccc(OC)cc2)cc1`, the max response is -2.49%.

Turning to `COCCCN1C(=O)c2ccc(C(=O)OCC(=O)NCc3ccccc3OC)cc2C1=O`, the max response was -6.08%.

On to `CC(C)(C)C1CCC(C(=O)NCC(c2cccs2)N2CCOCC2)CC1` (stereo not given), for which the max response is 1.44%.

Take `COc1cc(NS(=O)(=O)c2ccccc2)ccc1-n1nc(C)cc1C`: the max response is -2.43%.

Consider `N=C1C(c2nc3ccccc3[nH]2)=C(O)CN1NC(=O)c1c[nH]c2ccccc12`, for which the max response is 6.82%.

Turning to `Cc1ccc(CSc2nsc(C)c2C#N)cc1`, the max response is 22% (active).

For `Cc1cccc(-n2cc(CN3CCN(C(=O)c4ncn[nH]4)CC3)c(-c3cccc(F)c3)n2)c1`, the max response was 20.6% (active).

Source of the values: PubChem BioAssay AID2314 (National Center for Advancing Translational Sciences (NCATS), 2010).
